CYP2C19 act: activators of human cytochrome P450 2C19; recombinant CYP2C19, luciferin-H EGE luminescence; hits give high values; 0 = fully inhibited enzyme, 1 = untreated enzyme; 96,000 tested, under 10 active; activation factor at 5 µM;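 active means activation factor of at least 2 at 5 µM in the primary screen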;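 further: 0 = wells with 2.5 mM tranylcypromine and 1 = vehicle-only wells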
Pyk2 oligo antag: blocks oligomerization of human Pyk2 in cells | Q14289 | Q293 cells, Pyk2 FERM NanoBiT luminescence; hits give low values | z-score (the deposit names both 25 µM and 10 µM) | 99,000 tested, 0.83% active | AID 1347419;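 active means Z-score of -3 or lower, scaled per plate to the spread of control and sample wells; inactive means z-score above -3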;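 further: negative z-score means lost luminescence so less FERM oligomerization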
CYP2C19 inhib: blocks human cytochrome P450 2C19 | P33261 | CYP2C19 Supersomes, luciferin-H EGE luminescence, 30 min | inhibition, % at 5 µM | 96,000 tested, 21% active | AID 778;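 active means CYP2C19 inhibition above a set limit at 5 µM in the primary screen, cut at about 50% in these data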;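 further: plate controls were negative control wells for no effect and 2.5 mM tranylcypromine positive control for full effect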
CYP2C9 act: increases human cytochrome P450 2C9 activity | 96,000 tested, 1.4% active | activation factor at 5 µM | recombinant CYP2C9, luciferin-H conversion, luminescence; hits give high values; factor 1 = untreated enzyme, 0 = blocked | AID 1024;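 active means activation factor of 2 or more for CYP2C9 at a 5 µM dose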;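 further: 0 = sulfaphenazole-blocked wells and 1 = vehicle-only wells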
Target sequence (P11712 whole entry, looked up): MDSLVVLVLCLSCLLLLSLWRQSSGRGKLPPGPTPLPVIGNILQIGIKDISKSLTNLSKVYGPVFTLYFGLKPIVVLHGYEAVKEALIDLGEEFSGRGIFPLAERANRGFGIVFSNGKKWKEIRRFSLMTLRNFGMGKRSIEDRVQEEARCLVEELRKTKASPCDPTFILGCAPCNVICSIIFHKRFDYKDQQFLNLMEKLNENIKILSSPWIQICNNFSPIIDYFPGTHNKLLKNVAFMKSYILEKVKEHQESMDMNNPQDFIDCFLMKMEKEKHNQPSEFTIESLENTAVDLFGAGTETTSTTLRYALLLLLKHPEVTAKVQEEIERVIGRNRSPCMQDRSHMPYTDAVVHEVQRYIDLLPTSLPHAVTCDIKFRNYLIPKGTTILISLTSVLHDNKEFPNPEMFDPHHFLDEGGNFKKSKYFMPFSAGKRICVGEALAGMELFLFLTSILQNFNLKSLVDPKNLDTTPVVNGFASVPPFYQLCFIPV
CYP2C9 inh: human CYP2C9 inhibition; CYP2C9 Supersomes, luciferin-H conversion, luminescence; 96,000 tested, 20% active; P11712; inhibition, % at 5 µM;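 active means blocking of liver enzyme CYP2C9 beyond about 50% at 5 µM, limit read from the data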
Starred values were filed as active, the others as inactive; x = no result shown. Sampled rows, rich in hits. Any-hit rate of the full collection: about 28%.

SMILES	CYP2C19 act	Pyk2 oligo antag	CYP2C19 inhib	CYP2C9 act	CYP2C9 inh
O=C(NCCN=C1NS(=O)(=O)c2ccccc21)c1ccc2nccnc2c1	0.8	-0.18	21.7	0.6	36.6
O=C1OCC(c2ccccc2)=C1c1ccc(S(=O)(=O)N2CCOCC2)s1	0.9	-1.97	10.1	0.8	24.1
CCOC(=O)c1oc2ccc(Br)cc2c1NC(=O)CN1CCN(C)CC1	1	0.93	4.9	1	1.6
CC1=NN2C(=N)/C(=C\c3ccc(SCc4ccccc4)o3)C(=O)N=C2S1	1	-2.6	3.9	0.5	47.1
c1ccc2c(c1)OCC(c1nnc3sc(-c4ccc5c(c4)OCO5)nn13)O2 (stereo not drawn)	0.3	-0.42	65.3*	0.2	83.7*
CC(=O)Oc1ccc(NC(=O)C2CCCCC2)c(C(=O)O)c1	1	-0.81	-3.2	0.9	5.1
O=C(Nc1ccc2c(c1)OCCO2)C1CCCN1S(=O)(=O)c1ccc(Cl)cc1 (stereo not drawn)	0.1	1.41	87.5*	0	96.5*
CC(C)(C)C(=O)Nc1ncc(C(F)(F)F)cc1Cl	0.8	-0.12	16.7	1	-0.1
COC(=O)C(NC(=O)c1ccccc1)=C1CCCCC1	0.8	1.91	24.6	0.6	41.5
CCCn1c(SCC(=O)O)nc2ccccc21	0.9	2.24	9.2	1.2	-19.9
CCOC(=O)c1c(C)[nH]c(C(=O)COC(=O)CNC(=O)c2ccc(Cl)cc2Cl)c1C	x	-0.34	x	x	x
Cc1ccc(CSc2nnc(-c3ccco3)o2)cc1	0.5	-0.21	48.1	0.4	62.6*
O=C(c1ccco1)N1CCN(C(=O)c2snc3ccc(Cl)cc23)CC1	0.8	-0.95	17.6	0.5	48.7
CCn1nnnc1-c1ccc(OC)c(S(=O)(=O)NCCc2ccccc2)c1	0.1	0.05	88.8*	0.3	67.6*
CC(C)NC(=O)CN(C(=O)CCC(=O)Nc1ccccn1)c1ccc(F)c(Cl)c1	0.3	-0.27	66.4*	0.7	31.4
O=C(CC1(C(F)(F)F)OCCO1)Nc1ccc2c(c1)OCO2	0.1	1.26	93.7*	0.9	8.0
CC(C)n1c(=S)[nH]c2c1c(=O)[nH]c(=O)n2C	1	0.37	4.4	0.9	8.9
CCCn1cnc2c(c1=O)c1nc3ccccc3nc1n2CCc1ccccc1	0.1	0.3	90.2*	0.6	39.1
O=C(Nc1ccccc1-c1ccccc1)NC1CCN(C(=O)N2CCOCC2)CC1	x	-0.2	x	x	x
CC(=O)N1C(=O)C2(C(C#N)=C(N)Oc3c2c(C)nn3-c2ccccc2)c2ccccc21 (stereo not drawn)	0.6	-1.43	39.2	0.2	81.4*
CC(=O)Nc1ccc(C(=O)CS(=O)(=O)c2ccc(C)cc2)cc1	0.6	0.16	41.2	0.4	59.2*
COC(=O)c1ccccc1NC(=O)C1CCN(C(=O)c2cc(OC)cc(OC)c2)CC1	0.9	-1.57	14.6	0.7	32.9
CCCNC(=O)c1ccccc1NC(=O)c1ccc(CSc2ccccc2)cc1	0.3	-1.15	74.5*	0.2	79.0*
N#C/C(=C\c1cn(Cc2ccccc2C#N)c2ccccc12)C(=O)NCc1cccs1	0.8	x	16.0	0.4	60.3*
O=S(=O)(NCCCCCNS(=O)(=O)c1ccc(F)cc1)c1ccc(F)cc1	0.5	0.66	54.5*	0.3	72.7*
SMILES	CYP2C19 act	Pyk2 oligo antag	CYP2C19 inhib	CYP2C9 act	CYP2C9 inh
CN1C(=S)SC(N(O)C(=O)NC2CCCCC2)C1(C)C (stereo not drawn)	0.9	0.66	8.5	0.8	24.5
O=C(CN(C(=O)c1cc2c(s1)CCC2)C1CCCC1)NCc1cccs1	0.3	0.44	65.7*	0.2	81.9*
CCn1c(-c2c[nH]c3ccccc23)n[nH]c1=S	0.5	-0.05	46.9	0.5	54.1*
CSc1ccccc1NC(=O)c1cccnc1	1.1	0.03	-7.7	1.1	-13.1
COC(=O)c1ccc(COC(=O)c2ccc(CS(=O)(=O)c3ccc(C)cc3)cc2)cc1	1	0.57	0.4	0.6	43.4
CN1CCN(C(c2ccc(F)cc2)c2nnnn2Cc2cccs2)CC1 (stereo not drawn)	0.8	-0.22	21.2	1.1	-8.2
COc1ccc(NC(C)=O)cc1NC(C)C(=O)Nc1ccccc1F (stereo not drawn)	0.8	1.7	23.5	0.9	7.8
Cc1cccc(N(CC(=O)NCc2ccccc2)C(=O)Cn2nnc(-c3ccc(C)o3)n2)c1	0.7	-1.07	28.3	0.6	40.2
Cc1c(Cl)c([N+](=O)[O-])nn1Cc1ccc(C(=O)N/N=C\c2ccccn2)o1	x	-0.28	x	x	x
CCOC(=O)c1c(C)sc2c1N(C(C)=O)c1cc(Cl)ccc1S2	0.4	-1.98	60.2*	0.8	22.9
C=CCn1cc(C(=O)NCCCOC)c(=O)c2cc(S(=O)(=O)N(CC)CC)ccc21	1.1	-0.48	-8.0	0.4	59.4*
COc1ccc(C2c3c(oc4ccccc4c3=O)C(=O)N2CC2CCCO2)cc1 (stereo not drawn)	0.8	-0.98	19.7	0.6	40.9
Cn1c(C(=O)OC(C(=O)NC2CCCCC2)c2ccncc2)cc2sccc21 (stereo not drawn)	0	-1.79	98.1*	0.1	90.6*
CCN(CC(=O)NCc1ccc(F)cc1)C(=O)C1CCN(C(=O)Nc2ccccc2)CC1	1	0.53	1.6	1.1	-10.4
O=S(=O)(NC1CCCC1)c1ccc(S(=O)(=O)N2CCCN(Cc3ccccc3)C2)cc1	0	0.28	98.5*	0.1	95.0*
Cc1c(NC(=O)C2CCCN(S(=O)(=O)c3cnc[nH]3)C2)c(=O)n(-c2ccccc2)n1C (stereo not drawn)	1.1	x	-10.5	1.1	-6.6
CCc1nnc(NC2=NCCC2)s1	1	1.25	2.3	1.1	-14.8
COC(=O)C1=C(C)NC(C)=C(C(=O)OC)C1c1cn(-c2ccccc2)nc1-c1ccco1	0.6	-0.71	42.8	0.2	83.4*
COc1ccc(-n2c(Cc3cccn3C)nnc2SCC(=O)NCCc2ccccc2)cc1	0.7	-0.2	34.5	0.3	73.4*
CC1CC(N(C(=O)c2ccco2)c2ccccc2)c2ccccc2N1C(=O)c1ccco1 (stereo not drawn)	0.1	-2.95	91.1*	0.1	87.8*
O=C(CCCCCN1C(=O)c2ccccc2C1=O)NCc1ccco1	0.8	-0.39	21.8	0.4	60.2*
OCc1csc(=Nc2ccccc2)n1-c1ccccc1	0.1	-1.2	87.9*	1	-2.2
CC(=O)NC(C)C(=O)OCC(=O)Nc1ccc(Br)cc1 (stereo not drawn)	0.5	0.59	53.8*	0.8	16.5
O=C1NC2(CCc3ccccc32)C(=O)N1CCOc1ccc(Cl)cc1 (stereo not drawn)	0.9	0.36	5.7	0.2	77.2*
CC(C)CCNc1nnnc2c1sc1nc(N3CCOCC3)c3c(c12)CC(C)(C)SC3	0.6	-1.72	36.9	0.2	84.6*
CC1=NN(c2ccc(F)cc2)C(=O)C1C(c1cccc(O)c1)c1c(C)[nH]n(-c2ccc(F)cc2)c1=O (stereo not drawn)	0.9	-0.46	7.4	0.4	59.2*
